From PubChem
An excerpt weighted towards active compounds, which were near 21% of everything screened.
NS1 inh: inhibitors of influenza NS1 protein function | Potency, µM (doses to about 46.1 µM), inactives show top-dose activity, positive = more growth | hit rate 0.4% among 270,000; also: potency is read from the fitted curve at half-maximal effect; actives are rising curves; nearly all actives have a fitted effect of over 50% in size
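Compounds were scored for reversing the slow growth caused by influenza A NS1 in S. cerevisiae, measured by optical density at 600 nm. Assay medium contained 2% galactose at pH 6.0; NS1-free yeast of the same strain were the positive control.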
Pf growth 96h: P. falciparum growth inhibition at 96 hour, primary screen for plastid delayed-death inhibitors; P. falciparum luciferase reporter growth, 96 h; Potency, µM (doses to about 28.7 µM), inactives show at the highest dose activity change, negative = inhibition, actives largely listed as inhibitors; hit rate 6.9% among 320,000; AID 504834; active = well fitted inhibition curve with a large enough effect; inconclusive = small, poorly fitted or top-dose-only effect, or another doubt; inactive = no such curve, though single readings can be large or run the other way; also: potency is read from the fitted curve at half-maximal effect; % is scaled to controls: 0 for no effect and ±100 for the full control effect
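Cell-based qHTS: luciferase-tagged P. falciparum in erythrocytes (2% hematocrit, 0.05% parasitemia final) incubated with compounds for 96 hours, 37 C, 5% CO2; luciferase detection reagent then added and luminescence measured.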
Shiga inhibitor: inhibitors of Shiga toxin in Vero cells. Vero cells, Shiga toxin protein synthesis inhibition reporter. inhibition, % at 38.7 µM. hit rate 9.2% among 290,000; in the data active = inhibition mostly above about 28%, no sharp cut-off; inactive = mostly below about 43%; also: 0% is about no effect
SARS PLpro yeast: inhibitors of SARS-CoV papain-like protease in yeast | S. cerevisiae expressing SARS-CoV PLpro, growth rescue | AID 485353 | Potency, µM (titrated, usually from 32.9 µM), without a hit: at the highest dose activity, positive = growth rescue, most hits filed as activators | hit rate 0.19% among 330,000; also: potency is read from the fitted curve at half-maximal effect; 0% is about no effect; nearly all actives have a fitted effect of over 55% in size
Pf growth 48h: inhibits P. falciparum growth in the first generation, 48 h | Potency, µM (titrated, usually from 28.7 µM), without a hit: at the highest dose activity change, negative = inhibition, actives largely listed as inhibitors | AID 504832 | hit rate 5.9% among 310,000 | P. falciparum luciferase growth in erythrocytes, 48 h; active = well fitted inhibition curve with a large enough effect; inconclusive = small, poorly fitted or top-dose-only effect, or another doubt; inactive = no such curve, though single readings can be large or run the other way; also: potency is read from the fitted curve at half-maximal effect; % is scaled to controls: 0 for no effect and ±100 for the full control effect
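Growth was read as firefly luciferase luminescence after a 48 h, 37 C, 5% CO2 exposure of compounds to reporter-bearing P. falciparum cultures (0.1% parasitemia, 2% hematocrit final) in Albumax-supplemented RPMI 1640.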
CHX counter: counter-screen hit for Shiga toxin inhibitors, cycloheximide; cell reporter, cycloheximide protein synthesis inhibition counterscreen; max response, %; hit rate 12% among 300,000; AID 2314; in the data active = max response mostly above about 13%, no sharp cut-off; inactive = mostly below about 14%; also: read at 38.3 µM for the half of the compounds with a filed dose; 0% is about no effect
An asterisk follows results filed as active; [ ] = dose if it differs, or a comment. Unless noted, calls follow the shape of the full dose curve.

For Cc1cc(C)n2c(Nc3ccc4c(c3)OCCO4)c(-c3ccco3)nc2n1 the results were NS1 inh 7%, Pf growth 96h 12µM*, Shiga inhibitor -15, SARS PLpro yeast 4% and CHX counter -3.
Screening O=C(Nc1ccc(CN2CCOCC2)cc1)c1ccc(Cl)cc1 returned NS1 inh -5%, Pf growth 96h 41%, Shiga inhibitor 36*, SARS PLpro yeast 6%, Pf growth 48h 55% and CHX counter 33*.
Screening COc1ccc(C(=O)NC2CCN(CC(=O)NCc3cccc(OC)c3)CC2)cc1 returned NS1 inh 5%, Pf growth 96h 28%, Shiga inhibitor -3, SARS PLpro yeast -5%, Pf growth 48h 7% and CHX counter -1.
Screening O=C(CSc1nncn1-c1ccccc1)Nc1ccc(F)cc1F returned NS1 inh -2%, Pf growth 96h 53%, Shiga inhibitor -2, SARS PLpro yeast 1%, Pf growth 48h 21% and CHX counter -4.
For CCCCCN(C(=O)CCC(=O)OCCOc1cccc(Cl)c1)c1c(N)n(CCCC)c(=O)[nH]c1=O the results were Pf growth 96h 2%, SARS PLpro yeast -6% and Pf growth 48h inconclusive.
Screening COc1ccc(S(=O)(=O)NCC(=O)Nc2cccc(C)c2C)cc1OC returned NS1 inh -3%, Pf growth 96h inconclusive, Shiga inhibitor -14, SARS PLpro yeast -2%, Pf growth 48h -8% and CHX counter 0.
For COc1ccc(NC(=O)c2c3c(nc4ccccc24)CCC3)cc1S(=O)(=O)N1CCOCC1 the results were NS1 inh 22%, Pf growth 96h inconclusive, Shiga inhibitor -6, SARS PLpro yeast -2%, Pf growth 48h inconclusive and CHX counter -2.
For Cc1cc2c(=O)n(C)c(SCC(=O)Nc3cccc(O)c3)nc2s1 the results were NS1 inh -2%, Pf growth 96h 18%, Shiga inhibitor 5, SARS PLpro yeast 1%, Pf growth 48h inconclusive and CHX counter -5.
Screening Cc1nc(C)c(C(=O)N2CCCC(C(=O)c3ccc(Cl)cc3C)C2)s1 (stereo not given) returned NS1 inh -11%, Pf growth 96h 13µM*, Shiga inhibitor -8, SARS PLpro yeast -5%, Pf growth 48h -19% and CHX counter -3.
`CC1(C)CC(=O)C(C=Nc2cc(C(=O)c3ccccc3)ccc2N)=C(O)C1` gave NS1 inh 1%, Pf growth 96h 14%, Shiga inhibitor 101*, SARS PLpro yeast -15%, Pf growth 48h -70% and CHX counter 24*.
Screening Cc1sc2nc(C3CC3)nc(SCC(=O)N3CCc4ccccc4C3)c2c1C returned NS1 inh 5%, Pf growth 96h inconclusive, Shiga inhibitor -3, SARS PLpro yeast -12%, Pf growth 48h inconclusive and CHX counter 5.
`Cc1ccc(N2CC(C(=O)Nc3ccc(S(=O)(=O)Nc4nccc(C)n4)cc3)CC2=O)cc1` (stereo not given) gave NS1 inh 4%, Pf growth 96h inconclusive, Shiga inhibitor -9, SARS PLpro yeast 0%, Pf growth 48h -6% and CHX counter -3.
Screening O=C(NCCCCc1ccccc1)C12CN(Cc3ccccc3)CC1C(c1ccc([N+](=O)[O-])cc1)=NO2 (stereo not given) returned NS1 inh 30%, Pf growth 96h inconclusive, Shiga inhibitor 10, SARS PLpro yeast -3%, Pf growth 48h 13µM* and CHX counter 9.
`CCOC(=O)c1c(C)nc(C)c(C(=O)OCC)c1-c1ccc(OC)cc1` gave NS1 inh 3%, Pf growth 96h inconclusive, Shiga inhibitor 15, SARS PLpro yeast 1%, Pf growth 48h inconclusive and CHX counter 4.
CCc1ccccc1N1C(=O)C(Cl)=C(N2CCOCC2)C1=O was read as NS1 inh 1%, Pf growth 96h 1.5µM*, SARS PLpro yeast 2%, Pf growth 48h 1% and CHX counter -3.
Screening CC(C)c1ccc(NC(=O)C2CC3CCC2C3)cc1 (stereo not given) returned NS1 inh -24%, Pf growth 96h -28%, Shiga inhibitor 86*, SARS PLpro yeast -13%, Pf growth 48h 123% and CHX counter 53*.
`CCOc1ccc(C(=O)N2CCN(c3ccccc3)CC2)cc1` gave NS1 inh -4%, Pf growth 96h -7%, Shiga inhibitor 30*, SARS PLpro yeast 0%, Pf growth 48h 59% and CHX counter 11.
Screening CCCc1cc(=O)oc2c(C)c(OC(C)C(=O)NCCN3CCOCC3)ccc12 (stereo not given) returned NS1 inh -4%, Pf growth 96h inconclusive, Shiga inhibitor -6, SARS PLpro yeast 0%, Pf growth 48h -10% and CHX counter -4.
Screening N/N=C/C(=N\Nc1ccc(Cl)cc1)C(=O)c1ccncc1 returned NS1 inh -9%, Pf growth 96h inconclusive, Shiga inhibitor -3, SARS PLpro yeast -2%, Pf growth 48h inconclusive and CHX counter 1.
COc1ccc(CC(=O)O/N=C(\N)c2ccccn2)cc1OC was read as NS1 inh 10%, Pf growth 96h -30%, Shiga inhibitor 55*, SARS PLpro yeast 11%, Pf growth 48h 22% and CHX counter 35*.
Screening C/C(=C\C(=O)c1ccc(C)cc1)Nc1cccc(O)c1 returned NS1 inh -38%, Pf growth 96h 145%, Shiga inhibitor 93*, SARS PLpro yeast 9%, Pf growth 48h 398% and CHX counter 43*.
CCCc1ccc2oc(C(=O)NCCc3cnn(C)c3)c(C)c2c1 was read as NS1 inh -31%, Pf growth 96h 68%, Shiga inhibitor 104*, SARS PLpro yeast -7%, Pf growth 48h 32% and CHX counter 34*.
`CN(C)/C=C(\C(=O)c1ccc(F)cc1F)c1nnnn1-c1ccccc1` gave NS1 inh -14%, Pf growth 96h -8%, Shiga inhibitor -4, SARS PLpro yeast 17%, Pf growth 48h -6% and CHX counter -4.
For COc1ccc(C(=O)NC(=S)Nc2ccc(CN3CCOCC3)cc2)cc1Br the results were NS1 inh -7%, Pf growth 96h inconclusive, Shiga inhibitor -5, SARS PLpro yeast 28%, Pf growth 48h inconclusive and CHX counter -1.
`Cc1ccc(S(=O)(=O)Nc2c(NC3CCCCC3)c3ccccc3oc2=O)c(C)c1` gave NS1 inh 10%, Pf growth 96h inconclusive, Shiga inhibitor 9, SARS PLpro yeast -6%, Pf growth 48h -29% and CHX counter -1.
For COc1cc(/C=N/Nc2cccc(C)c2)ccc1OC(=O)c1cccs1 the results were NS1 inh -11%, Pf growth 96h 1%, Shiga inhibitor 33, SARS PLpro yeast -17%, Pf growth 48h -15% and CHX counter 18*.
`O=C(Nc1ccc(OCc2ccccc2)cc1)c1ccccc1` gave Pf growth 96h 0%, Shiga inhibitor 26, SARS PLpro yeast 1%, Pf growth 48h 20% and CHX counter 14*.
Screening O=C(Nc1ccc(S(=O)(=O)NC2=NCCCCC2)cc1)c1cc(F)c(F)cc1Cl returned Pf growth 96h -12%, SARS PLpro yeast 0% and Pf growth 48h inconclusive.
